Experimental findings from PubChem BioAssay AID686978 (National Center for Advancing Translational Sciences (NCATS), 2013) are described below.

The structures appear in SMILES notation. Screen size: about 420,000 compounds; about 64,000 (15%) were called active. Another 27% or so got no clear call; they are omitted. The call rests on the fitted dose curve; in most records, active means well fitted inhibition curve with a large enough effect; inconclusive means small, poorly fitted or top-dose-only effect; inactive means flat fitted curve, though single readings scatter. The list is a sample of the results.
On the % scale 0 is the no-effect control and ±100 the full control effect; potency means the concentration at half of the fitted maximal effect.

The nature of the experiment: qHTS for Inhibitors of human tyrosyl-DNA phosphodiesterase 1 (TDP1): qHTS in cells in absence of CPT. Further: nearly all actives have a fitted effect of over 55% in size. The settings on record: DT40 Tdp1-/- hTDP1 cells, no CPT, ATP luminescence, 48 h; activity change, negative = growth inhibition: at 46.2 µM (top of the series). Summed up:
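Stably hTDP1-transfected Tdp1-null chicken DT40 cells were treated with library compounds minus camptothecin and grown for at least 48 hr at 37 °C, after which cellular ATP was quantified by luminescence.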
For the compound `Cc1cc(C)cc(NC(=O)C(OC(=O)c2ccc(O)cc2)c2ccccc2)c1` (stereo not drawn), the “activity change, negative = growth inhibition” value was 1.18% (inactive).

On to `CN(C)c1ccnc2sc(C(=O)c3ccccc3)c(N)c12`, for which the “activity change, negative = growth inhibition” value is -0.214% (inactive).

Take `NS(=O)(=O)c1ccc(NC(=S)NC(=O)c2cccnc2)cc1`: the “activity change, negative = growth inhibition” value was -5.24% (inactive).

With `COc1ccc2nc(Nc3nc(-c4cc5ccccc5oc4=O)cs3)sc2c1`, the Potency is 11.6 µM (active).

For the compound `COc1ccc(C)cc1NC(=O)NCc1ccccn1`, the “activity change, negative = growth inhibition” value is 17% (inactive).

For `c1ccc(-n2ncc(-c3nn[nH]n3)n2)cc1`, the “activity change, negative = growth inhibition” value was -9.83% (inactive).

Take `CCOc1ccc(-c2n[nH]c3c2C(c2ccccc2OC)N(c2ccc(Br)cc2)C3=O)cc1` (stereo not drawn): the Potency is 14.6 µM (active).

In the case of `Cc1c(C(=O)NCc2ccccc2Br)oc2ccc3c(c12)C(=O)CC(C)(C)O3`, the Potency was 16.4 µM (active).

Turning to `COc1cccc(OCc2cc(C(=O)N3CCN(C(=O)c4ccco4)CC3)no2)c1`, the “activity change, negative = growth inhibition” value was -24.7% (inactive).

In the case of `Cc1ccc(C(=O)N/C(=C\c2ccc(F)cc2)C(=O)NCCN2CCOCC2)cc1`, the “activity change, negative = growth inhibition” value is -6.92% (inactive).

For `COc1ccc(NC(=O)CSc2nc(NS(=O)(=O)c3ccc(C)cc3)cc(=O)[nH]2)cc1`, the “activity change, negative = growth inhibition” value is -23.2% (inactive).

Consider `O=S(=O)(N1CCOCC1)N1CCN(c2ccccc2F)CC1`, for which the “activity change, negative = growth inhibition” value was -6.21% (inactive).

Consider `CC(C)(C)c1ccc(C(=O)NCCC(=O)NCc2ccco2)cc1`, for which the “activity change, negative = growth inhibition” value was -22.6% (inactive).

`Cc1ccnc(NS(=O)(=O)c2ccc(NC(=O)c3oc4ccccc4c3C)cc2)n1`: the “activity change, negative = growth inhibition” value is 0.414% (inactive).

For the compound `Cc1ccc(N(Cc2cc(=O)[nH]c3ccccc23)C(=O)CCl)cc1`, the Potency is 2.31 µM (active).

With `CCCc1cc(=O)n2[nH]c(SCc3ccccc3)nc2n1`, the “activity change, negative = growth inhibition” value is -7.3% (inactive).

In the case of `COc1ccc(S(=O)(=O)c2c[nH]c(=S)[nH]c2=O)cc1Cl`, the “activity change, negative = growth inhibition” value is -9.17% (inactive).

With `COc1cccc(C(=O)Nc2cc3c(cc2Br)OCCCO3)c1`, the “activity change, negative = growth inhibition” value is -42% (inactive).

In the case of `COc1cc(/C=N/Nc2ccc(C)cc2)cc(Br)c1O`, the “activity change, negative = growth inhibition” value is 4.09% (inactive).

Turning to `O=C(Cc1ccc(NC(=O)C2CCCN(C(=O)CCc3ccccc3)C2)cc1)Nc1ccc(C(=O)N2CCOCC2)cc1` (stereo not drawn), the Potency was 18.4 µM (active).

As to `O=c1c2ccccc2nc(CSc2nnnn2-c2ccccc2)n1-c1ccccc1`, the “activity change, negative = growth inhibition” value was -16.9% (inactive).

On to `Cn1nc(C(C)(C)C)c(NC(=O)c2sccc2Cl)c1C(C)(C)C`, for which the “activity change, negative = growth inhibition” value is -23.7% (inactive).

For `CC1CCCCN1C(=S)NCc1ccccc1` (stereo not drawn), the “activity change, negative = growth inhibition” value was -7.02% (inactive).

As for `Cc1sc2ncnc(N3CCC(C(=O)Nc4ccc(F)cc4Cl)CC3)c2c1C`, the Potency was 23.1 µM (active).

Take `S=C(NCC1COc2ccccc2O1)Nc1ccc(Br)cc1` (stereo not drawn): the Potency is 23.1 µM (active).

Regarding `CCn1c(CNC(=O)c2ccco2)nnc1SCC(=O)Nc1cccc(F)c1`, the “activity change, negative = growth inhibition” value was 25.7% (inactive).

For the compound `O=C(Nc1ccccc1)/C(=C\c1ccco1)NC(=O)c1ccco1`, the “activity change, negative = growth inhibition” value is -14.5% (inactive).

Consider `COC(=O)N/N=C/c1c[n+]([O-])c2ccccc2[n+]1[O-]`, for which the Potency is 0.0422 µM (active).

With `COc1cc(NC(=O)COC(=O)CSc2ccc3ccccc3c2)c(C)cc1[N+](=O)[O-]`, the “activity change, negative = growth inhibition” value is -20.6% (inactive).

With `Cc1cc(C)n(C(=O)c2ccc(C)c(S(=O)(=O)N3CCOCC3)c2)n1`, the “activity change, negative = growth inhibition” value was -0.443% (inactive).

As to `COc1ccc(NS(=O)(=O)c2ccc(NC(=S)NC(=O)CC(C)C)cc2)cc1`, the Potency was 18.4 µM (active).

Consider `CCOc1ncccc1C(=O)NCCc1ccc(OC)cc1`, for which the Potency is 20.6 µM (active).

In the case of `O=C(N/N=C/c1ccc([N+](=O)[O-])cc1)C(=O)N1CCCC1`, the “activity change, negative = growth inhibition” value was -23.1% (inactive).

As to `CCOC(=O)CN(Cc1ccc(OC)c(OC)c1)S(=O)(=O)c1ccc(OC)cc1`, the “activity change, negative = growth inhibition” value was -19.3% (inactive).

As for `C=CCNC(=O)CCCOc1cccc(C)c1`, the “activity change, negative = growth inhibition” value was -0.741% (inactive).

Consider `CSc1nn(Cc2cccc(C)c2)c(N)c1S(=O)(=O)c1ccccc1`, for which the Potency was 18.4 µM (active).

`CC(C)c1c(O)nc(SCCOc2ccc(Cl)cc2)[nH]c1=O`: the “activity change, negative = growth inhibition” value was -29.7% (inactive).

For `CCCn1nc(C(=O)OCc2nc(N)nc(Nc3ccccc3C)n2)c2ccccc2c1=O`, the “activity change, negative = growth inhibition” value is -16% (inactive).

Take `Cc1ccc(C(=O)Nc2ccccc2C(=O)NC2CCCCC2)cc1S(=O)(=O)N1CCOCC1`: the Potency was 18.4 µM (active).

Turning to `COc1cc(N2C(=O)CSC2=S)cc(OC)c1OC`, the “activity change, negative = growth inhibition” value was -1.53% (inactive).

`Nc1nonc1-c1noc(-c2ccc(Br)o2)n1`: the “activity change, negative = growth inhibition” value was -1.12% (inactive).

Take `CN(CC(=O)NC(=O)Nc1ccccc1F)Cc1ccccc1`: the “activity change, negative = growth inhibition” value was -25.6% (inactive).

On to `O=C(CSc1ccc(-c2ccc(-n3cccn3)cc2)nn1)Nc1ccc([N+](=O)[O-])cc1`, for which the “activity change, negative = growth inhibition” value is -3.72% (inactive).

`COc1cc(OC)c(OC)cc1/C=N/Nc1ncnc2c1[nH]c1ccc(C)cc12`: the “activity change, negative = growth inhibition” value is -26.5% (inactive).

Regarding `Cc1nc(CN(C)C(=O)CC2C(=O)NCCN2Cc2ccc(F)cc2)cs1` (stereo not drawn), the “activity change, negative = growth inhibition” value is -2.58% (inactive).

Consider `COc1cncc(-c2cnc3sc(NCCc4ccccn4)nn23)c1`, for which the Potency is 13 µM (active).

Turning to `COc1ccc(OCC(=O)NNC(=O)C2CCC2)cc1`, the “activity change, negative = growth inhibition” value is -5.78% (inactive).

`CCOC(=O)C1=C(c2ccccc2)O/C(=C(/C(=O)OC)C(F)(F)F)S1`: the “activity change, negative = growth inhibition” value is -21.6% (inactive).

With `COCCNc1ncnc2c1ncn2[C@H]1CN(Cc2ccc(OC)cc2)C[C@@H](CO)O1`, the “activity change, negative = growth inhibition” value was -11.2% (inactive).

On to `CCCCc1nn2c(=O)cc(COC(=O)c3cccc(NC(=O)COc4ccccc4)c3)nc2s1`, for which the “activity change, negative = growth inhibition” value is -10.2% (inactive).

On to `COc1ccc(S(=O)(=O)NCC(=O)NC2CC2)cc1OC`, for which the “activity change, negative = growth inhibition” value is 25.6% (inactive).

On to `COc1ccc(S(=O)(=O)NC2(C(F)(F)F)N=C3SCCN3C2=O)cc1` (stereo not drawn), for which the “activity change, negative = growth inhibition” value is 1.14% (inactive).

On to `O=C(CCC(=O)OCc1cccc(C(=O)Oc2ccccc2)c1)Nc1cccc2ccccc12`, for which the “activity change, negative = growth inhibition” value was -21.2% (inactive).

Take `COc1ccc(-c2ccc(Nc3ccc(S(=O)(=O)N4CCCC4)cc3)nn2)cc1OC`: the Potency is 18.4 µM (active).

In the case of `COc1ccc(-n2c(=O)c3ccccc3n(Cc3ccccc3Cl)c2=O)cc1`, the “activity change, negative = growth inhibition” value was -9.58% (inactive).

Regarding `Cc1ccc(N(CCC(=O)O)S(=O)(=O)c2cccc(C(F)(F)F)c2)cc1`, the “activity change, negative = growth inhibition” value is 0.617% (inactive).

Turning to `Cc1cccc(N2CCN(S(=O)(=O)c3ccc(-c4cc(C)no4)s3)CC2C)c1` (stereo not drawn), the “activity change, negative = growth inhibition” value is 21.2% (inactive).

`CCCOC(=O)CC1C(=O)NCCN1Cc1ccc(F)cc1` (stereo not drawn): the “activity change, negative = growth inhibition” value was -3.87% (inactive).

As for `CC(C)(C)C(=O)CSc1nc2ccccc2o1`, the “activity change, negative = growth inhibition” value is -1.1% (inactive).

With `CCOc1ccc(N=C2NC(=O)S/C2=C\c2ccc(O)cc2)cc1`, the “activity change, negative = growth inhibition” value is -2.77% (inactive).

Turning to `O=P(O)(O)C(O)c1ccc2ccccc2c1` (stereo not drawn), the “activity change, negative = growth inhibition” value was 8.08% (inactive).

With `CN(C)CCN(C(=O)CN1C(=O)c2ccccc2C1=O)c1nc2cc3c(cc2s1)OCCO3`, the “activity change, negative = growth inhibition” value was 3.41% (inactive).

`O=C(COc1ccc(F)cc1)N(CC1=CCS(=O)(=O)C1)c1ccccc1`: the “activity change, negative = growth inhibition” value was -26.4% (inactive).

As to `CCOc1ccc(NC(=O)Cn2c(=O)n(CCCC(=O)NCc3ccc4c(c3)OCO4)c(=O)c3ccccc32)cc1`, the “activity change, negative = growth inhibition” value was 1.6% (inactive).

In the case of `Cc1ccc(-c2cc(C(=O)N/N=C/C=C/c3ccccc3)n[nH]2)o1`, the “activity change, negative = growth inhibition” value is -12.2% (inactive).

Consider `CSc1ncc(Sc2ccccc2)c(C(=O)O)n1`, for which the “activity change, negative = growth inhibition” value was 2.57% (inactive).

Turning to `Cc1ccccc1N1C(=O)C2ON(c3ccccc3)C(c3ccncc3)C2C1=O` (stereo not drawn), the “activity change, negative = growth inhibition” value is -8.98% (inactive).

As for `COCCNC(=O)CSc1nc2c(n1-c1ccccc1)CCCC2`, the “activity change, negative = growth inhibition” value was -11.9% (inactive).
